Screens as filed in PubChem BioAssay.
PG9 Ab binder – PG9 antibody binding by small molecule. 0.43% of 360,000 active. TR-FRET gp120-PG9 antibody binding. inhibition, % at 6.7 µM; in the data active = inhibition above about 8.5%
NCF1 inh – inhibitors of human p47phox binding; P14598; AID 1274; inhibition, % at 24.7 µM; 0.53% of 220,000 active; p47phox/p22phox peptide binding, fluorescence polarization, 2 h;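 active = inhibition above about 30%, limit read from the data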;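 also: 0% = p47phox with labelled peptide and 100% = labelled peptide alone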
ZTA counter – counter-screen for EBNA-1 inhibitors: inhibitors of Epstein-Barr virus ZTA; P03206; ZTA-DNA binding, fluorescence polarization; inhibition, % at 11 µM; 0.15% of 320,000 active; in the data active = inhibition above about 33%
Rev-erbA mod – Rev-erb alpha (human) modulation; Rev-erbα–FITC-DNA binding, fluorescence polarization, 90 min; 0.79% of 370,000 active; activity, % at 10 µM; AID 1259318; P20393;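 active = activity above about 14%, limit read from the data; passing the limit was not always enough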;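 also: 0% = DMSO wells with 35 nM protein and 100% = DMSO wells with 750 nM protein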
Target sequence (P20393 whole entry, looked up): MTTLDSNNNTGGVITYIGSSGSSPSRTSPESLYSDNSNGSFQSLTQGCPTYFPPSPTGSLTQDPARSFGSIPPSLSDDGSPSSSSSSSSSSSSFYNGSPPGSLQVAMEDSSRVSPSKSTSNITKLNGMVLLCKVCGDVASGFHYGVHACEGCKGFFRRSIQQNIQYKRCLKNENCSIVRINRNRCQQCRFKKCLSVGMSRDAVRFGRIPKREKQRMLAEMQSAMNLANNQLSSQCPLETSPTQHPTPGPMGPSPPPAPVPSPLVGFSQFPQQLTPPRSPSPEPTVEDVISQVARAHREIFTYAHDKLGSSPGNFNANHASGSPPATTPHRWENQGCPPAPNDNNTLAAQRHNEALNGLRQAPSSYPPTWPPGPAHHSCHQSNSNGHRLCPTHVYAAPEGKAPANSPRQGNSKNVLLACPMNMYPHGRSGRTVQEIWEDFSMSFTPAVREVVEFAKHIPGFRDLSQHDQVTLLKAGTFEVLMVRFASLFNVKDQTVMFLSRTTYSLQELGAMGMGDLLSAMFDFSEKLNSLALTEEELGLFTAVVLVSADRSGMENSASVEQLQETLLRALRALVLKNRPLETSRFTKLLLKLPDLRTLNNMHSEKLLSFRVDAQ
EBNA-1 inhibitor – blocks EBNA-1 binding to DNA; inhibition, % at 14.8 µM; 0.34% of 300,000 active; AID 1950; EBNA-1 DNA binding, fluorescence polarization; in the data active = inhibition above about 28%
aDG glyco up – alpha-DG glycosylation activation; Pro5-aDG cells, alpha-DG glycosylation AlphaScreen (IIH6); 0% Pro5, 100% B10-LARGE cell signal; activation, % at 10 µM; 0.22% of 360,000 active;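 active = activation of at least 8% versus controls, or a plate z-score of at least 8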;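 also: Pro5 are CHO cells carrying HIG-tagged alpha-DG that lacks glycosylation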
NR1D1 mod conf – confirmation of modulators of human Rev-erb alpha DNA binding; shares compounds with Rev-erbA mod; Rev-erb alpha FITC-DNA binding, fluorescence polarization, 90 min; activation, % at 25 µM; 61% of 3,000 active; AID 1259319;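 active = activation at or above a set limit, or at least 3 SD above the negative control mean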;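 also: 0% = 35 nM protein with DMSO and 100% = 750 nM protein high control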
RORg DNA counter – affects RORgamma DNA binding in a Rev-erb alpha counter-screen | shares compounds with Rev-erbA mod | purified RORgamma protein-FITC-DNA binding, fluorescence polarization | IC50, µM | 8% of 910 active | AID 1259320;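 active = Compounds whose fitted half-maximal concentration for disrupting protein-DNA binding is below 10 micromolar; the record names Rev-erb in its text, so the target is in doubt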
Active calls of the source: *; i = inactive; · = no result given. This is a sample that favours compounds with a hit; in the whole collection about 1.9% have one here.

SMILES	PG9 Ab binder	NCF1 inh	ZTA counter	Rev-erbA mod	EBNA-1 inhibitor	aDG glyco up	NR1D1 mod conf	others
N#CCCN(CCC#N)S(=O)(=O)c1ccc(C(=O)Nc2nc(-c3ccccc3)c(C(=O)c3ccccc3)s2)cc1	1	-34	4	189*	-8	0	177*	RORg DNA counter=4.1*
CC(=O)c1cc(-c2ccccc2)n(CC(=O)NCc2ccc(Cl)cc2)c1C	·	·	·	24*	·	·	16*
CCn1c2ccccc2c2cc(C3C(C#N)=C(C)NC(C)=C3C#N)ccc21	-1	-21	-4	102*	8	0	63*	RORg DNA counter=>40
Cc1c(NC(=O)C2CCCN(S(=O)(=O)c3c(C(C)C)cc(C(C)C)cc3C(C)C)C2)c(=O)n(-c2ccccc2)n1C (stereo not given)	·	·	·	28*	·	·	24*
COc1ccc(-c2cc(-c3cccs3)c(C#N)c(SCC(=O)NCc3ccccc3OC)n2)cc1	2	-1	0	46*	-1	1	26*
C[Si](C)(C)O[Si](C)(C)O[Si](C)(C)C	·	·	·	-4	·	·	·
COC(=O)c1ccc(NC(=O)c2cn(-c3ccccc3)nc2-c2ccncc2)cc1	8	0	16	289*	17	1	254*	RORg DNA counter=>40
CC(=O)C1(C(=O)NC2CCCC2)CC(c2ccccn2)=NO1 (stereo not given)	·	·	·	2	·	·	·
CCc1cc2cc3c(cc2nc1SCC(=O)Nc1c[nH]c(=O)[nH]c1=O)OCO3	1	·	-37	187*	-14	0	172*	RORg DNA counter=>40
CCC[C@@H](/C=C/C(=O)OC(C)(C)C)Sc1ccccc1OC	·	·	·	11	·	·	·
COc1cccc(-n2nnnc2SCC(=O)Nc2ccc3c(c2)OCCO3)c1	2	17	3	30*	5	0	46*	RORg DNA counter=i
O=C(OCC(=O)N1CCCC1=O)c1cc(Cl)ccc1O	-1	·	13	-1	-8	0	·
CCN(Cc1cn(Cc2ccccc2)nn1)S(=O)(=O)c1ccc(F)cc1Br	·	·	·	-5	·	·	·
CC(C)OCCCNC(=O)c1ccc2c(=O)n(Cc3ccc4c(c3)OCO4)c(=S)[nH]c2c1	-1	2	18	2	6	0	·
CC(NS(=O)(=O)c1cccc(Cl)c1)C(=O)Nc1ccc(-c2nc3ccccc3s2)cc1 (stereo not given)	0	-5	4	30*	11	0	10
COc1ccc(-c2cc(C(F)(F)F)c(C#N)c(SCC(=O)Nc3ccccc3C#N)n2)cc1	·	-11	-14	·	4	·	·
COc1ccc(CNC(=O)C2CCC(CNS(=O)(=O)c3cccc4nsnc34)CC2)cc1 (stereo not given)	1	-6	-12	72*	13	0	52*	RORg DNA counter=>40
CSc1nnc2c3ccccc3n(Cc3ccccc3)c2n1	1	2	11	22*	6	0	24*
CCOC(=O)c1c(NC(=O)c2ccn(CC)n2)sc2c1CCCC2	-2	-10	-2	8	3	0	·
Cc1cc2c(cc1S(=O)(=O)N1CCCCC1)OCC(=O)N2	1	·	-2	4	5	0	·
Cc1nn(-c2ccccc2)c2sc(C(=O)NC3CCCCCCC3)cc12	·	·	·	-4	·	·	·
COc1ccccc1/C=C/C(=O)NCC(=O)N/N=C/c1cc(Br)ccc1OC	-4	-7	-23	-1	-6	2	·
Cc1ccccc1CN1CCCCC(NC(=O)c2ccc(N(C)C)cc2)C1=O (stereo not given)	·	·	·	5	·	·	·
COC(=O)[C@]1(C)CCC[C@@]2(C)C3CC[C@@]4(C)C[C@]3(CCC21)CC4=NO (stereo not given in full)	0	·	14	17*	·	0	11
O=C(C1CCC1)n1ccc2ccc(-c3ccc4ccn(Cc5ccccc5)c4c3)cc21	·	·	·	-5	·	·	·
O=C(Nc1cccc(F)c1)C1CC(=O)N(c2ccc(Br)cc2)C1 (stereo not given)	-2	-2	-11	-5	11	0	·
CCOc1ncccc1C(=O)Nc1ccc(C(=O)Nc2ccc(OC)cc2)cc1	4	·	4	21*	·	0	14
Cc1ccc2nc(-c3cccc(Br)c3)cc(C(=O)NCC3CCCO3)c2c1 (stereo not given)	-3	·	1	24*	-4	0	9
O=C(NNc1c2ccccc2nc2ccccc12)c1cccc(O)c1	-12	-25	14	20*	-3	0	16
Cc1[nH][nH]c(=O)c1C(c1ccc(-c2ccc(F)cc2)o1)c1c(C)[nH][nH]c1=O	-4	-2	3	2	-15	0	·
